In PubChem BioAssay (NCATS):
Records with an inconclusive call do not appear. Activity calls are given as the source filed them. The call rests on the fitted dose curve; in most records, active means well fitted cell-killing curve with a large enough effect; inconclusive means small, poorly fitted or top-dose-only effect; inactive means no such curve, though single readings can be large or run the other way.

Assay: qHTS of pediatric cancer cell lines to identify multiple opportunities for drug repurposing: Primary screen for NB-EBc1 cells (AID 1347095)
Settings: NB-EBc1 neuroblastoma viability, CellTiter-Glo luminescence, 48 h; series mostly up to 46 µM
Excerpt: Drug repurposing or repositioning has been offered as a strategy for drug development in oncology programs. This approach has special potential for childhood cancers and other rare or orphan diseases, where the expected return on new drug development has been a disincentive to pharmaceuticals. […] In this project we exploit the poly-pharmacology of drugs to discover new indications via phenotypic screening of a panel of 19 well-characterized cell lines derived from solid tumors seen in children and adolescents. The goal is to identify approved drugs with previously unrecognized anticancer properties that has the potential to reveal new mechanisms and biological processes involved in carcinogenesis or drug resistance. We employed a titration-based paradigm (quantitative high-throughput screening or qHTS), where all compounds were tested at multiple concentrations for their effect on cell viability. Concentration-response curves (CRCs) were derived directly from the primary screen, and both potency and efficacy values were used to identify compounds with robust bioactivity profiles. We screened the NIH Chemical Genomics Center (NCGC) Pharmaceutical Collection (NPC) and Mechanism Interrogation Plate (MIPE) small molecule collections of approved and investigational compounds against these cell lines; and measured metabolically active cells after 48 hours of compound treatment as a proxy for cell viability. […] Assay Submitter: Nathalia J. Martinez, National Center for Advancing Translational Sciences, National Institutes of Health, Rockville, MD, USA; email: natalia.martinez@nih.gov Shen, M et al. Quantitative high-throughput phenotypic screening of pediatric cancer cell lines identifies multiple opportunities for drug repurposing. Oncotarget 2017 Dec 19;9(4):4758-4772. PMID 29435139.
The cells were obtained from University of North Carolina (UNC), Pediatric Preclinical Testing Program (PPT), and Coriell Institute (CI). qHTS cell viability assay: Cells were assayed in growth media at a density of 500-1,000 cells/well. Five microliters of cells were dispensed into 1,536-well, white, solid-bottom, TC-treated plates (Greiner Bio One) using a multidrop dispenser and incubated at 37 degrees C, 5% CO2, under a humidified atmosphere for 5 hours. Twenty-three nanoliters of compounds and controls (neutral control DMSO or positive control bortezomib at final concentration of 2.3 µM) were subsequently transferred by Kalypsys pintool. For primary screens, the MIPE collection was tested at 11-point dilutions (final concentrations range from 0.78 nM to 46 µM) and the NPC collection at 8-point dilutions (final concentrations range from 0.59 nM to 46 µM). Compounds tested in follow-up screens were assayed at 11-point dilutions. Cells were incubated for 48 hours, followed by addition of 3 µL of CellTiter-Glo (Promega). After a 15 min incubation at room temperature, samples were analyzed for luminescence intensity using a ViewLux High-throughput CCD imager equipped with clear filters.

SMILES	outcome
Cc1ncc(CO)c(CN)c1O	inactive
O=C(O)COC(=O)Cc1ccccc1Nc1c(Cl)cccc1Cl	inactive
CC(N)CCCC(C)(C)O (stereo not given)	inactive
O=S1(=O)OC(c2ccc(O)cc2)(c2ccc(O)cc2)c2ccccc21	inactive
O=C(NCCCN1CCOCC1)c1ccc(Cl)cc1	inactive
CCCCCCCCCCCCCCCCN	inactive
Cc1onc(-c2ccccc2)c1-c1ccc(S(N)(=O)=O)cc1	inactive
Cc1ccc2c(c1)c1c3n2CCNC3CCC1 (stereo not given)	inactive
O=C(O)Cc1cn(-c2ccccc2)nc1-c1ccc(Cl)cc1	inactive
CCc1cccc(CC)c1NC(=O)CN(CC(=O)O)CC(=O)O	inactive
O=C(O)/C=C/c1ccc(Cn2ccnc2)cc1	inactive
CC1(C)S[C@@H]2[C@H](N=CN3CCCCCC3)C(=O)N2[C@H]1C(=O)O	inactive
CC1(c2ccccc2)OC(C(=O)O)=CC1=O (stereo not given)	inactive
CCCCCCCC(=O)OCC(COC(=O)CCCCCCC)OC(=O)CCCCCCC	inactive
CN1CCCN=C1COC(=O)C(O)(c1ccccc1)C1CCCCC1 (stereo not given)	inactive
Cc1c(NC(=O)c2cccnc2)c(=O)n(-c2ccccc2)n1C	inactive
CC1CCN(CCCC(=O)c2ccc(F)cc2)CC1	inactive
O=C(/C=C/c1ccccc1)OCc1ccccc1	inactive
CCOc1cc(NC(C)=O)ccc1C(=O)OC	inactive
CNc1c2c(nn1C)CCCC2	inactive

SMILES	outcome
COCC(=O)Nc1c(I)c(C(=O)NCC(O)CO)c(I)c(C(=O)N(C)CC(O)CO)c1I (stereo not given)	inactive
O=C(O)Cn1c(C(=O)Nc2nc(-c3ccccc3Cl)cs2)cc2ccccc21	inactive
Cn1c(=O)c2c(ncn2CCO)n(C)c1=O	inactive
Cc1c(C)c2c(c(C)c1OC(=O)c1cccnc1)CC[C@@](C)(CCC[C@H](C)CCC[C@H](C)CCCC(C)C)O2	inactive
CC(=O)OCC(COC(C)=O)OC(C)=O	inactive
OCCN1C[C@H](O)[C@@H](O)[C@H](O)[C@H]1CO	inactive
O=C(/C=C/c1ccc(O)c(O)c1)O[C@@H]1C[C@@](OC(=O)/C=C/c2ccc(O)c(O)c2)(C(=O)O)C[C@@H](O)[C@@H]1O	inactive
CN1CCN(C(=O)C2CCCCC2)CC1	inactive
COc1ccccc1OC(=O)Oc1ccccc1OC	inactive
C/C=C/C(=O)N(CC)c1ccccc1C	inactive
CCc1nnc(NS(=O)(=O)c2ccc(N)cc2)s1	inactive
C=CCNC(N)=S	inactive
Cc1cccc(C(=O)O)c1O	inactive
CCOC(=O)[C@H](CCc1ccccc1)N[C@@H](C)C(=O)N1CCC[C@H]1C(=O)O	inactive
CC(CSC(=O)c1ccccc1)C(=O)N1C[C@@H](Sc2ccccc2)C[C@H]1C(=O)O (stereo not given in full)	inactive
Nc1ccc(S(=O)(=O)c2ccc(N)cc2)cc1	inactive
COc1ccc2cc(CCC(C)=O)ccc2c1	inactive
CC(=O)N(CC(O)CN(C(C)=O)c1c(I)c(C(=O)NCC(O)CO)c(I)c(C(=O)NCC(O)CO)c1I)c1c(I)c(C(=O)NCC(O)CO)c(I)c(C(=O)NCC(O)CO)c1I (stereo not given)	inactive
NC(=O)N[C@@H](CCC(=O)O)C(=O)O	inactive
CCCC(O)C(CC)CO (stereo not given)	inactive
